Laboratory results reported in PubChem BioAssay AID493200 (National Center for Advancing Translational Sciences (NCATS), 2011).
Records with an inconclusive call do not appear. Calls of active or inactive are those of the source. Calls come from the whole dose curve; as a rule, active = well fitted activation curve with a large enough effect; inconclusive = small, poorly fitted or top-dose-only effect; inactive = no such curve, though single readings can be large or run the other way.

Experiment: qHTS Assay for Rab9 Promoter Activators: Initial hit validation from the primary screen; for activation: % of control where 0% means no effect
Details: Huh7 Rab9 promoter luciferase reporter, 24 h; series mostly up to 46.1 µM; activation: at the top concentration
Source text: NIH Chemical Genomics Center [NCGC] NIH Molecular Libraries Probe Production centers Network [MLPCN] MLPCN Grant: MH089537-01 Assay Submitter (PI): Yiannis A. Ioannou NCGC Assay Overview: Niemann Pick Type C (NPC) is a rare neurodegenerative lipidosis that is characterized by lipid storage in the endosomal/lysosomal system. Treatment modalities for this devastating disease are currently non-existent due to the severe obstacles associated with accessing the central nervous system with proteins or genes (Ioannou, 2000). We have developed a new paradigm, termed "Orphan Receptor Bypass Therapy" (ORByT), to address these disorders. This paradigm posits the existence of endogenous "suppressor" proteins whose expression can dramatically improve LSD pathogenesis. The goal is the identification/discovery of small chemical compounds that can modulate the expression of these proteins and provide a new treatment modality for these devastating disorders. One such protein whose overexpression reverses aspects of the NPC phenotype is Rab9. We have developed and optimized a cell based luciferase reporter assay in 1536 well format for the identification of up-regulators of the Rab9 promoter. This assay presents data on the validation of hits from the primary screen.
The Rab9 promoter is cloned in front of the luciferase reporter gene, therefore […] promoter activation results in luciferase expression. Frozen stock of the Rab9 promoter transfected Huh7 cells were obtained from the laboratory of Dr. Yiannis Ioannou (The Mount Sinai School of Medicine, New York, NY). Cells were propagated and maintained at NCGC in medium containing RPMI-1640 supplemented with 10% FBS, 2mM L-glutamine, and 50ug/ml penicillin/streptomycin. Cells were harvested in and plated for assays in OP-MEM I reduced-serum medium supplemented with 10% FBS. The Amplite luciferase reporter gene assay kit was purchased from ABD Bioquest and prepared/stored according to manufacturers recommendations. qHTS Assay Setup: 1.Dispensed 5ul of Huh7 cells stably expressing Rab9-luciferase at a density of 1500 cells per well 1536-well plates. 2.Incubate cells at 37C, 5% CO2, and 95% humidity for 2 hours. 3.Transferred 23nl per well of compound in DMSO solution. 4.Incubated at 37C, 5% CO2, and 95% humidity for 24 hours. 5.Dispensed 3ul per well of Amplite reagent(ABD Bioquest) per well. 6.Incubate at ambient for 10 minutes. 7.Read using the luminescence protocol on the ViewLux plate reader (Perkin Elmer).
Potency is the fitted concentration of half-maximal effect.

Potency, active:
O=C(CSc1nnc(-c2ccccn2)o1)Nc1ccccc1Cl 888 nM
Cc1ccc(N(O)C(=O)NCCCCNC(=O)N(O)c2ccc(C)cc2)cc1 15800 nM
O=C(COc1ccccc1F)Nc1ccc(-c2nc3ccccc3s2)cc1 223 nM
N#C/C(=C\c1ccc[nH]1)C(=O)Nc1ccccc1Cl 3530 nM
O=C(Nc1nc2ccc(F)cc2s1)c1ccc(N2CCCC2=O)cc1 199 nM

activation, inactive:
O=C(N/N=C/c1ccc(-c2ccc(Br)cc2)o1)c1ccc2c(c1)OCO2 3.2%
CN(C)C(CNC(=O)CNC(=O)c1ccc2ccccc2c1)c1ccccc1 (stereo not given) -1.55%
CNC(=O)Cn1nc(C)c2ccccc2c1=O -1.21%
NCCOc1ccccc1-c1ccccc1 -3.52%
Cc1cc(C)cc(N(CC(=O)NC2CCCC2)C(=O)CNC(=O)c2ccco2)c1 -0.368%
CCCCn1c(CCNC(=O)c2cccs2)nc2ccccc21 -9.29%
NNC(=O)c1cccc(S(=O)(=O)Nc2cc(Cl)ccc2Cl)c1 -1.11%
NC(=O)C(=O)NN=C1C2CC3CC(C2)CC1C3 0%
CCOC(=O)c1ccc(NC(=O)Oc2cc(C)c(Cl)cc2C(C)C)cc1 3.5%
COc1ccccc1N(C(=O)c1snc(C(N)=O)c1N)C(C(=O)NC1CCCCC1)c1cccc(OC)c1OC (stereo not given) -25.6%
Cc1nc(-c2ccc(S(=O)(=O)Oc3ccc(Cl)cc3Cl)s2)cs1 -13.4%
COc1ccc(NC(=O)CN(C)C(=O)c2ccc(=O)[nH]c2)cc1 1.74%
CC(=O)[C@@H]1[C@@H](C(=O)c2ccc(C)cc2)[C@]2(C(=O)Nc3ccccc32)[C@H]2C=Cc3cc(F)ccc3N12 -1.39%
O=CN1CCN(C(=O)c2ccccc2Cl)CC1 1.05%
O=C(NCC1CCCO1)C(c1ccc(F)cc1)N(Cc1ccc2c(c1)OCO2)C(=O)c1ccc(CN2CCOCC2)o1 (stereo not given) -4.25%
CCN(CC(=O)N(CC(C)C)c1c(N)n(CC(C)C)c(=O)[nH]c1=O)Cc1nc2ccccc2c(=O)[nH]1 3.7%
CC1CC(C)CN(CC(=O)N2CCOCC2)C1 (stereo not given) -1.53%
CCOC(=O)c1cc2sccc2n1CC(=O)N1CCCc2ccccc21 -13.2%
O=C(c1cccc(Oc2ccc([N+](=O)[O-])cc2)c1)N1CCOCC1 -14.3%
COc1ccc(S(=O)(=O)NC(C(=O)NCCc2ccccn2)C(C)C)cc1 (stereo not given) 1.37%
CCC(C)(C)NC(=O)C(c1ccc(OC)cc1)N(Cc1cccs1)C(=O)CCC(=O)Nc1cc(C)on1 (stereo not given) -17.8%
Cc1c(C(O)CN2CCN(Cc3ccc4c(c3)OCO4)CC2)c2ccccc2n1C (stereo not given) -2.51%
Cc1ccc(S(=O)(=O)N2CCN(c3cnn(C)c(=O)c3Cl)CC2)cc1 -7.24%
Cc1cccc(N2CCN(C(=S)c3ccccc3)CC2)c1 18.2%
CCN(CC)S(=O)(=O)c1ccc(NCc2ccccn2)nc1 3.98%
COCCNC(=O)CN1C(=O)NC(c2ccccc2)(c2ccccc2)C1=O -2.37%
CN(C)C(=O)[C@H]1C[C@H]1[C@@H](O)[C@H](CO)NC(=O)[C@H](COCc1ccccc1)NC(=O)OC(C)(C)C -1.21%
O=C(O)C1=CC[C@@H](c2ccc(Cl)cc2)N(S(=O)(=O)c2ccc(Cl)cc2)[C@H]1c1ccccc1 -13.5%
CCCN(CCC)CCCNC(=O)c1cc2cc3ccc(Cl)cc3nc2o1 -13%
O=C(CCNC(=O)c1ccc(Br)o1)NCc1ccc(Cl)cc1 0.0639%
O=C(c1cc2cc([N+](=O)[O-])ccc2oc1=O)n1cccn1 0.777%
CC1CCCN(S(=O)(=O)c2ccc(C(=O)Nc3nnc(-c4ccncc4)o3)cc2)C1 (stereo not given) -34.8%
CC(=O)Nc1nnc(SCC(=O)NCCOc2ccccc2)s1 -3.72%
CC1=C(C(=O)OC2CCCC(C)C2)C(c2ccccc2)NC(=O)N1 (stereo not given) -13.1%
Cc1nn(CCCC(=O)NCc2ccc(F)cc2)c(C)c1[N+](=O)[O-] 1.2%
